Screening data deposited in PubChem BioAssay by National Center for Advancing Translational Sciences (NCATS).
Hits are enriched below; roughly 5.5% of the tested compounds scored in any of these assays.
uPA surface inh – qHTS for Inhibitors of Cell Surface uPA Generation. cell surface uPA generation assay, qHTS. Potency, µM (top dose mostly 38.3 µM), actives largely listed as inhibitors. 330,000 compounds, 0.31% hits. AID 540303, 2011; active means well fitted inhibition curve with a large enough effect; inconclusive means small, poorly fitted or top-dose-only effect; inactive means no such curve, though single readings can be large or run the other way; tested in mouse RAW 264.7 cells; further: nearly all actives have a fitted effect of over 55% in size
Mito fusion yeast – qHTS Assay for Small Molecule Inhibitors of Mitochondrial Division or Activators of Mitochondrial Fusion | 320,000 compounds, 0.23% hits | S. cerevisiae fusion-defective mutant growth rescue, CellTiterGlo 48 h | Potency, µM (titrated, usually from 46.1 µM), usual class: activators; further: nearly all actives have a fitted effect of over 45% in size
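Temperature-sensitive fusion-defective S. cerevisiae (e.g. fzo1-1, mgm1-5) were grown with compound in YPEG medium (3% ethanol, 3% glycerol) for 48 hours at 37C. Growth rescue was measured as viability by CellTiterGlo luminescence after 10 minutes at ambient.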
RORgamma inh – qHTS for inhibitors of ROR gamma transcriptional activity. Drosophila S2 Gal4-RORgamma UAS-luciferase reporter, 20 h. Potency, µM (highest dose often 53.6 µM), most hits filed as inhibitors. 310,000 compounds, 5.4% hits; further: nearly all actives have a fitted effect of over 60% in size
Target sequence (P51450 whole entry, looked up, the tested form may be a part): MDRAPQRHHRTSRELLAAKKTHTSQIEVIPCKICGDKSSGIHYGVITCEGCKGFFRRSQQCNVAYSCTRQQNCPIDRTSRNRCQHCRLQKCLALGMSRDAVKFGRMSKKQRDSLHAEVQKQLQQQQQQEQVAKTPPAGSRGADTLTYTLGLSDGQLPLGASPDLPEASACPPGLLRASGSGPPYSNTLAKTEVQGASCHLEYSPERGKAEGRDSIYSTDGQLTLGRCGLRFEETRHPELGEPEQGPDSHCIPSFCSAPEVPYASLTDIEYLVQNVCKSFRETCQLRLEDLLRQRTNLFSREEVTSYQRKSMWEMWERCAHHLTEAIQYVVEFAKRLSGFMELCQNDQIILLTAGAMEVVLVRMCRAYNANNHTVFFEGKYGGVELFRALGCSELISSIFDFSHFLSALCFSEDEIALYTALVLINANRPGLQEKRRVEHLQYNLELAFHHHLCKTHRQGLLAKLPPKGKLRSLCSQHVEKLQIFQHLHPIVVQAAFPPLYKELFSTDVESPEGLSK
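ROR gamma transcriptional activity was tracked as Gal4-UAS luciferase output in stably transfected Drosophila Schneider cells, with compound added 1 hr before 700 uM copper sulfate induction and a 20 hr ambient-temperature incubation.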
Gal4-VP16 FLuc – VP16 counterscreen qHTS for inhibitors of ROR gamma transcriptional activity. Drosophila S2 Gal4-VP16 UAS-luciferase, luminescence, 20 h. AID 2546, 2010. Potency, µM (titrated, usually from 53.6 µM), hits mostly inhibitors. 310,000 compounds, 3.5% hits;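 further: Gal4-VP16 expression switched on by copper sulfate through the metallothionein promoter; nearly all actives have a fitted effect of over 50% in size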
Integrin act MD – qHTS for Activators of Integrin-Mediated Alleviation for Muscular Dystrophy; alpha7betagal myoblasts, beta-gal FDG fluorescence, 48 h; Potency, µM (doses to about 38.3 µM), usual class: activators; 350,000 compounds, 0.064% hits; further: nearly all actives have a fitted effect of over 60% in size
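Alpha7betagal+/- myoblasts (passage 13) were plated 16-24 hr, then exposed to compounds (1:260 dilution of DMSO stock) for 48 hours at 37C. After MPER lysis, β-galactosidase reporter activity was read as FDG fluorescence (ex 480/em 540) after 30 minutes.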
Chronic BCR inh – qHTS Assay to Find Inhibitors of Chronic Active B-Cell Receptor Signaling. ABC-DLBCL IkBa-CBG/CBR reporter, luminescence ratio, 4 h. Potency, µM (highest dose often 46.1 µM), hits mostly inhibitors. 340,000 compounds, 0.05% hits; active means well fitted inhibition curve with a large enough effect in the signal ratio, with a control signal flat, not every such curve was filed as active; inconclusive means small, poorly fitted or top-dose-only effect, or effect the other way, or a change in a side signal; the % refers to the signal ratio
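Compounds up to 46 uM were incubated four hours with TMD8 cells whose green CBG68 luciferase is fused to IkappaBalpha; red CBR luminescence normalised the signal, and concentration-effect curves were fitted to fusion, red and ratio data.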
Numbers stand for hits; . = inactive; ? = inconclusive; / = no result shown; [ ] = remark or other dose. Unless noted, the call rests on the fitted dose curve; in most records, active means well fitted curve in the direction sought with a large enough effect; inconclusive means small, poorly fitted or top-dose-only effect, or another doubt; inactive means no such curve, though single readings can be large; an effect the other way counts as inactive or inconclusive.

SMILES	uPA surface inh	Mito fusion yeast	RORgamma inh	Gal4-VP16 FLuc	Integrin act MD	Chronic BCR inh
COc1nc(-c2ccccc2)ccc1-c1noc(-c2cccs2)n1	.	/	/	/	.	/
CCN1C(=O)c2cccc3c(S(=O)(=O)NCC4CCCO4)ccc1c23 (stereo unspecified)	?	.	.	.	.	?
COc1ccc(-c2csc3nc(C)nc(N4CCC(C)CC4)c23)cc1OC	.	.	7.1µM	.[10 µM]	.	?
COc1ccc(-n2c(CNC(=O)COc3ccc(Cl)cc3)n[nH]c2=S)cc1	.	.	.	.	.	.
O=C(CNC(=O)c1cccc(Br)c1)NCCc1nc2ccccc2[nH]1	/	.	.	.	.	.
CC(=O)Nc1ccc(NC(=O)CCCSc2nc3ccccc3s2)cc1	.	.	7.08µM	5.01µM	.	?
COc1ccc(C(=O)CC(Nc2ccc([N+](=O)[O-])cc2)c2ccc(OC)cc2)cc1 (stereo unspecified)	/	.	.	.[0.365 µM]	.	.
Cc1cc(C)n(-c2nc(N(C)C)nc(N3CCOCC3)n2)n1	/	.	3.16µM	?	.	.
COCCn1c(C)cc(/C=C2/SC(=O)N(C(C)C(=O)OC)C2=O)c1C (stereo unspecified)	11µM	.	.	.	.	?
O=C(N/N=C/c1ccc(Br)s1)c1ccccc1[N+](=O)[O-]	.	.	2.51µM	6.31µM	.	?
COCC1CCN(C(=O)c2ccc3oc(Cc4ccc(Cl)cc4)nc3c2)C1 (stereo unspecified)	.	/	/	/	.	/
N#Cc1ccc(-c2csc(NNC(=O)c3ccccc3)n2)cc1	.	.	11µM	?	.	?
O=C(/C=C/c1ccc(O)c(O)c1)c1ccc(O[C@@H]2O[C@H](CO)[C@@H](O)[C@H](O)[C@H]2O)c(O)c1O	/	/	.	.	/	/
C=CCN1CCCC1CNC(=O)c1cc(S(N)(=O)=O)cc(OC)c1OC (stereo unspecified)	/	/	.	.	/	/
CN(C)CCCN(C(=O)c1ccc([N+](=O)[O-])o1)c1nc2cc3c(cc2s1)OCO3	?	.	13µM	?	.	.
CCn1c(CSc2nc3ccccc3s2)nnc1SCC(=O)c1ccc(O)c(O)c1	?	.	14.1µM	.	.	?
COc1ccc(NC(=O)c2sc3nc(N4CCCC4)c4c(c3c2N)CC(C)(C)OC4)cc1	.	13µM	.	.	.	?
S=c1[nH]c2ccccc2s1	/	/	7.9µM	10µM	/	/
CC(=O)NN1C(=O)c2ccc3c4c(ccc(c24)C1=O)C(=O)N(NC(C)=O)C3=O	.	.	11µM	11µM	.	.
CCN1CCN(/C=N/c2nc3c(s2)CCCC3)CC1	?	.	8.9µM	7.1µM	.	.
CCOc1ccc(NC(=O)c2cnccn2)cc1	.	.	?	?	.	?
NNC(=O)Cn1c(-c2ccccc2)cc(=O)n2ncnc12	.	.	.	.	.	.
C=CCn1c(CSc2nc3ccccc3s2)n[nH]c1=S	.	.	.	.	.	?
S=c1[nH]nc(COc2ccc(Cl)cc2Cl)n1-c1ccccc1	.	.	.[1.91 µM]	3.5µM	.	.
CCOc1ccc(NC(=S)c2ccc3ccccc3n2)cc1	.	.	6.31µM	?	.	?
SMILES	uPA surface inh	Mito fusion yeast	RORgamma inh	Gal4-VP16 FLuc	Integrin act MD	Chronic BCR inh
O=C(O)c1ccc(Cn2cnc3c(=O)[nH]cnc32)cc1	.	/	/	/	.	/
O=[N+]([O-])c1ccc(/C=N/n2c(-c3cccnc3)n[nH]c2=S)cc1	.	.	.	.	.	.
NNc1nc(-c2ccccc2)cc(-c2ccccc2O)n1	/	.	7.1µM	13µM	.	?
CCOC(=O)c1cnc(-n2nc(C)cc2C)nc1NNc1ncc(-c2ccccc2)cn1	.	.	5.6µM	?	.	.
COc1ccccc1C1C([N+](=O)[O-])=CC([N+](=O)[O-])=CN1C (stereo unspecified)	.	.	?	11µM	.	?
O=C(NC12CC3CC(CC(C3)C1)C2)c1cnccn1	.	.	.	.	.	.
O=C1CCN(Cc2cccnc2)CCN1[C@H](CO)Cc1ccccc1	?	.	.	.	.	.
Cc1ccc(-c2nn(-c3ccccc3)cc2/C=N/n2c(-c3cccs3)n[nH]c2=S)cc1	.	.	?	.	?	?
O=C(OCn1ncc(Cl)c(Cl)c1=O)c1ccc(F)cc1	/	.	?	6.3µM	/	?
CC(C)(C)C(=O)Nc1nnc(Cc2ccccc2)s1	/	.	12.6µM	.	.[7.66 µM]	.
CC(C)Cn1nnnc1S(=O)(=O)CC#N	/	/	.	.	/	/
COc1cc2c(cc1O)-c1ccccc1CN(C)C2	/	/	.	.	/	/
O=C(Nc1nc2ccccc2[nH]1)c1cccc(Br)c1	.	.	2.24µM	5.01µM	.	?
CCc1ccc(-c2nc(CSCC(=O)N3CCN(c4ccccn4)CC3)c(C)o2)cc1	.	.	?	12.6µM	.	?
CCCn1c(=O)c2[nH]c(-c3ccccc3)nc2n(CCC)c1=O	/	/	?	.	/	/
Cc1cc(C)c2nc(C)cc(N/N=C/c3ccc(O)cc3)c2c1	.	.	?	4.5µM	.	?
COc1ccc(C(=O)Nc2ccc3ccccc3n2)c(OC)c1OC	2.82µM	.	8.91µM	10µM	.	?
O=C1Nc2ccc(Br)cc2C12NNc1ccccc1O2 (stereo unspecified)	?	.	11µM	?	.	.
CC(=O)Nc1nnc(-c2c(-c3ccccc3Cl)noc2C)o1	.	.	5.01µM	17.8µM	.	.
O=C(COC(=O)/C=C/c1cccs1)NC(c1ccccc1)c1ccccc1	.	.	.	.	.	.
Cc1occc1C(=O)N/N=C/c1c[nH]c2ccccc12	/	.	?	.	.	?
COc1ccc(C(CC(=O)Nc2ccccn2)N2Cc3ccccc3C2=O)cc1OC (stereo unspecified)	.	.	.	.	.	.
Cc1cccc(NC(=S)NC(C)C(c2cccs2)N2CCN(C)CC2)c1C (stereo unspecified)	.	.	?	.	.	.
NC[C@@H]1O[C@H](c2ccccc2)Cc2c1ccc(O)c2O	/	16µM	28µM	25µM	/	/
C[C@H](NC(=O)[C@H]1N2C(=O)c3ccccc3C2SC1(C)C)C(=O)N1CCC[C@H]1C(=O)O (stereo partly specified)	.	.	.	.	.	.
CCOC(=O)N/N=C1/C[C@@H](O)[C@@H](O)[C@@H]2[C@@H]3C(=O)N(c4cccc(Oc5ccccc5)c4)C(=O)[C@H]3CC[C@@H]12	/	/	.[10 µM]	.[10 µM]	/	/
CCc1noc(C)c1C(=O)Nc1nc2ccc(F)cc2s1	.	.	/	/	.	.
NC1=NN=C(N2N=C(c3ccc(Br)cc3)CC2(O)C(F)(F)F)n2ncnc2C1 (stereo unspecified)	/	.	?	17.8µM	.	.
